Results filed as inconclusive are left out. The source made the active and inactive calls. The calls were made as follows, unless noted: active = hit-call score of the fitted dose curve at least 0.9, where 1 is the maximum; inactive = score below 0.9.
Columns and labels:
[1] = ATG_NFI_CIS: Attagene CIS-FACTORIAL HepG2 Assay for human Nuclear Factor I (NFI) (AID 2282989); conditions: HepG2 cis-regulatory reporter, NFI response element transcription; actives raise or lower the signal
Summary of the method: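 After transient transfection of HepG2 with cis-promoter reporter constructs and 24 h dosing, RNA is reverse-transcribed, amplified, 6-FAM end-labelled and HpaI-digested before capillary analysis. Bidirectional curve fitting against DMSO.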

[2] = target: Myc proto-oncogene protein (Homo sapiens) (UniProt P01106); assay: ATG_Myc_CIS: Attagene CIS-FACTORIAL HepG2 Assay for human Myelocytomatosis (Myc) Proto-Oncogene Transcription Factor (AID 2282990); conditions: HepG2, Attagene cis-reporter transcription factor activity; actives raise or lower the signal
Summary of the method: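 Fluorescence intensity of reporter-specific cDNA fragments, separated by capillary electrophoresis, gives the signal. Transfected HepG2 cells carrying cis-promoter reporter constructs are incubated with compound for 24 h; DMSO serves as baseline.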

[3] = ATG_NF_kB_CIS: Attagene CIS-FACTORIAL HepG2 Assay for human Nuclear Factor Kappa B (NF-kB) (AID 2282991); conditions: HepG2 Attagene cis-factorial NF-kB reporter mRNA; actives raise or lower the signal
Summary of the method: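 Multiplexed cis-reporter assay in transiently transfected HepG2. 24 h treatment; RNA isolated, RT-PCR, labelled fragments resolved by CE. DMSO baseline.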

[4] = ATG_NRF2_ARE_CIS: Attagene CIS-FACTORIAL HepG2 Assay for human Nuclear Factor Erythroid 2 Related Factor 2 (NFR2) response to Antioxidant Response Elements (ARE) (AID 2282992); conditions: HepG2 Attagene ARE/NRF2 reporter, transcription factor activity; actives raise or lower the signal
Summary of the method: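 Endogenous transcription factor activity read out as reporter transcript levels (RT-PCR plus capillary electrophoresis, fluorescence) in transiently transfected HepG2 cells. Measured at 24 h after dosing; gain or loss of signal fitted versus DMSO.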

[5] = target: Cellular tumor antigen p53 (Homo sapiens) (UniProt P04637); assay: ATG_p53_CIS: Attagene CIS-FACTORIAL HepG2 Assay for human p53 Transcription Factor (AID 2282994); conditions: HepG2 p53 cis-element reporter, Attagene mRNA; actives raise or lower the signal
Summary of the method: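 Endogenous p53 activity read in transiently transfected HepG2 from a cis-element-driven reporter transcript after 24 h exposure. RNA reverse-transcribed, PCR-amplified, fluorescently labelled and sized by capillary electrophoresis; gain or loss fitted against DMSO baseline.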

[6] = BSK_3C_TissueFactor: BioMAP Diversity Plus: 3C Assay for Tissue Factor Biomarker Activity (AID 2282997); conditions: BioMAP 3C HUVEC, tissue factor biomarker readout; actives raise or lower the signal
Summary of the method: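 Cells used were primary human umbilical vein endothelial cells. They were dosed with chemical, and after 24 h Tissue Factor was quantified by ELISA. Curves were fitted bidirectionally with DMSO as baseline.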

[7] = BSK_3C_VCAM1: BioMAP Diversity Plus: 3C Assay for Vascular cell adhesion molecule 1 (VCAM1) Biomarker Activity (AID 2282999); conditions: BioMAP 3C HUVEC, VCAM1 ELISA, cytokine-stimulated; actives raise or lower the signal
Summary of the method: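 HUVEC primary cells, 24 h compound exposure; VCAM-1 by ELISA; gain/loss of signal fitted bidirectionally vs DMSO baseline.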

[8] = BSK_4H_Eotaxin3: BioMAP Diversity Plus: 4H Assay for Eotaxin 3 Biomarker Activity (AID 2283000); conditions: primary human endothelial cells (HUVEC); actives raise or lower the signal
Summary of the method: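 Endothelial primary cells (human umbilical vein) exposed to compound for 24 h. ELISA detection of Eotaxin-3.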

[9] = target: human Peroxisome Proliferator-activated Receptor alpha (PPARa), PPARA (gene 5465) (UniProt Q07869); assay: ATG_PPARa_TRANS: Attagene TRANS-FACTORIAL HepG2 Assay for human Peroxisome Proliferator-activated Receptor alpha (PPARa) (AID 2283001; active = hit-call score of the fitted dose curve at least 0.9, where 1 is the maximum;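 as to AC50: potency for gain of reporter signal over DMSO so agonist or activator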)
Summary of the method: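 Transient HepG2 transfection, GAL4-UAS reporters, NR-Gal4 chimeras; 24 h compound exposure. Readout: reporter transcripts by RT-PCR, 6-FAM primer extension, HpaI digest, capillary electrophoresis. Positive direction vs DMSO baseline.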

[10] = target: human Peroxisome Proliferator-activated Receptor delta (PPARd), PPARD (gene 5467) (UniProt Q03181); assay: ATG_PPARd_TRANS: Attagene TRANS-FACTORIAL HepG2 Assay for human Peroxisome Proliferator-activated Receptor delta (PPARd) (AID 2283002; active = hit-call score of the fitted dose curve at least 0.9, where 1 is the maximum)
Summary of the method: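 Fluorescence from capillary electrophoresis of labelled RT-PCR reporter fragments gives the signal; DMSO sets baseline. Cells: HepG2 transiently carrying GAL4-UAS reporter units plus chimeric nuclear receptor-Gal4 proteins, exposed to chemicals for 24 h.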

[11] = read-out: Intercellular Adhesion Molecule 1 (ICAM1), ICAM1 (gene 3383); assay: BSK_3C_ICAM1: BioMAP Diversity Plus: 3C Assay for Intercellular Adhesion Molecule 1 (ICAM1) Biomarker Activity (AID 2283003); conditions: primary human endothelial cells (HUVEC); actives raise or lower the signal
Summary of the method: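 Using DMSO as baseline, bidirectional curve fitting was applied to ICAM-1 ELISA signals from HUVEC in the 3C system, measured 24 h after compound addition.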

[12] = target: Peroxisome proliferator-activated receptor gamma (Homo sapiens) (UniProt P37231); assay: ATG_PPARg_TRANS: Attagene TRANS-FACTORIAL HepG2 Assay for human Peroxisome Proliferator-activated Receptor-gamma (PPARg) (AID 2283007; active = hit-call score of the fitted dose curve at least 0.9, where 1 is the maximum)
Summary of the method: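 Human hepatoma HepG2, transient MRTU transfection, 24 h treatment. mRNA reporter signal by RT-PCR plus capillary electrophoresis, fluorescence detection; fitted for increase over DMSO negative control.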

[13] = target: Nuclear receptor subfamily 1 group I member 2 (Homo sapiens) (UniProt O75469); assay: ATG_PXR_TRANS: Attagene TRANS-FACTORIAL HepG2 Assay for human Pregnane X Receptor (PXR) (AID 2283008; active = hit-call score of the fitted dose curve at least 0.9, where 1 is the maximum)
Summary of the method: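 Transactivation by exogenous PXR–GAL4 fusion measured as reporter transcript induction after 24 h compound treatment of transfected human HepG2 cells. Read-out via RT-PCR and capillary electrophoresis of labelled fragments, fitted upward relative to DMSO.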

[14] = ATG_Oct_MLP_CIS: Attagene CIS-FACTORIAL HepG2 Assay for human Octamer-Binding Transcription Factor (Oct) (AID 2282993); conditions: HepG2 Attagene cis-factorial Oct reporter, mRNA; actives raise or lower the signal
Summary of the method: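 Cells of the HepG2 line express promoter-controlled reporter sequences whose mRNA levels, after 24 h treatment, are measured by RT-PCR and capillary electrophoresis. Increases and decreases are scored relative to DMSO.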

[15] = target: human RAR-related Orphan Receptor beta (RORb), RORB (gene 6096) (UniProt Q92753); assay: ATG_RORb_TRANS: Attagene TRANS-FACTORIAL HepG2 Assay for human RAR-related Orphan Receptor beta (RORb) (AID 2283010; active = hit-call score of the fitted dose curve at least 0.9, where 1 is the maximum)
Summary of the method: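 Multiplexed transcription-factor reporter assay: HepG2 cells transiently carrying NR-Gal4/GAL4-UAS constructs, 24 h treatment, mRNA quantified by RT-PCR plus capillary electrophoresis fluorescence; activity scored as induction over DMSO.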

[16] = target: human Retinoic Acid Receptor gamma (RARg), RARG (gene 5916) (UniProt P13631); assay: ATG_RARg_TRANS: Attagene TRANS-FACTORIAL HepG2 Assay for human Retinoic Acid Receptor gamma (RARg) (AID 2283009; active = hit-call score of the fitted dose curve at least 0.9, where 1 is the maximum)
Summary of the method: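 Gain-of-signal relative to DMSO is reported from fluorescent capillary electrophoresis of RT-PCR reporter products. These came from HepG2 cells expressing transfected RARg-GAL4 chimeras with UAS reporters, harvested 24 h after dosing.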

[17] = target: human Retinoic Acid Receptor beta (RARb), RARB (gene 5915) (UniProt P10826); assay: ATG_RARb_TRANS: Attagene TRANS-FACTORIAL HepG2 Assay for human Retinoic Acid Receptor beta (AID 2283004; active = hit-call score of the fitted dose curve at least 0.9, where 1 is the maximum)
Summary of the method: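 HepG2, transient MRTU transfection, NR–Gal4 chimera, 24 h treatment; RT-PCR plus CE fluorescence detection of reporter mRNA; gain of signal vs DMSO.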

[18] = target: Retinoic acid receptor alpha (Homo sapiens) (UniProt P10276); assay: ATG_RARa_TRANS: Attagene TRANS-FACTORIAL HepG2 Assay for human Retinoic Acid Receptor alpha (RARa) (AID 2283005; active = hit-call score of the fitted dose curve at least 0.9, where 1 is the maximum)
Summary of the method: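 HepG2 transiently transfected with multiplex GAL4-UAS reporter units including a human RARa–GAL4 chimera; 24 h compound exposure. Reporter mRNA quantified by RT-PCR, 6-FAM labeling and capillary electrophoresis; gain of signal versus DMSO.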

[19] = BSK_3C_Proliferation: Cell Proliferation Assessment in the BioMAP Diversity Plus: 3C Assay (AID 2283006); conditions: primary human endothelial cells (HUVEC);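 as to AC50: potency may reflect either rise or fall in cell number versus DMSO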
Summary of the method: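 Measured here: sulforhodamine B (0.1%) staining of TCA-fixed sub-confluent umbilical vein endothelial cultures 48 h post-dosing, absorbance 560 nm. DMSO served as negative control and baseline; both signal gain and loss were modelled.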

Measured: AC50

Chain of human Peroxisome Proliferator-activated Receptor alpha (PPARa), PPARA (gene 5465) (Q07869 whole entry, looked up, the tested form may be a part): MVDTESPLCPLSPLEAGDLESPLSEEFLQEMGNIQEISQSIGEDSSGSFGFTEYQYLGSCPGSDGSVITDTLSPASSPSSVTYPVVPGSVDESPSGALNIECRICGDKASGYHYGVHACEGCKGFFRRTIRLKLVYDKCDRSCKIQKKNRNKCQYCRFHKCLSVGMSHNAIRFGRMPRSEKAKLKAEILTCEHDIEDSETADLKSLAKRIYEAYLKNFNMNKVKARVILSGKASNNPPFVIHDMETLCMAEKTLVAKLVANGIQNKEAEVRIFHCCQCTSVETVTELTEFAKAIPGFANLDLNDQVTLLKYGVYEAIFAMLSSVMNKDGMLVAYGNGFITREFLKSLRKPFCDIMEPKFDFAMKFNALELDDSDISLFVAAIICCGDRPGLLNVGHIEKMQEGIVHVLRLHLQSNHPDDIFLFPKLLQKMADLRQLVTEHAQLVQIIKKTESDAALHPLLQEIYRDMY
Chain of Cellular tumor antigen p53 (Homo sapiens) (P04637 whole entry, looked up): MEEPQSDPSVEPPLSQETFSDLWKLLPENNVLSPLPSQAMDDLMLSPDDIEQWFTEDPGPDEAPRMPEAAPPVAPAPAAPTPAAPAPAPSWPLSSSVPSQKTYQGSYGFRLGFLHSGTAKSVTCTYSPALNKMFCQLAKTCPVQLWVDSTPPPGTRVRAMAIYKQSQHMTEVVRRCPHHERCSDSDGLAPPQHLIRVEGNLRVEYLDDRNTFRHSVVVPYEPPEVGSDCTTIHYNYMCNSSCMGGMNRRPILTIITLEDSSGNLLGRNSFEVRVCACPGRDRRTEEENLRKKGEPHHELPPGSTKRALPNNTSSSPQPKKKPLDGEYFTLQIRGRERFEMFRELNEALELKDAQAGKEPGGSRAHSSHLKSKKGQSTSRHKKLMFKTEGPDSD
Chain of Peroxisome proliferator-activated receptor gamma (Homo sapiens) (P37231 whole entry, looked up): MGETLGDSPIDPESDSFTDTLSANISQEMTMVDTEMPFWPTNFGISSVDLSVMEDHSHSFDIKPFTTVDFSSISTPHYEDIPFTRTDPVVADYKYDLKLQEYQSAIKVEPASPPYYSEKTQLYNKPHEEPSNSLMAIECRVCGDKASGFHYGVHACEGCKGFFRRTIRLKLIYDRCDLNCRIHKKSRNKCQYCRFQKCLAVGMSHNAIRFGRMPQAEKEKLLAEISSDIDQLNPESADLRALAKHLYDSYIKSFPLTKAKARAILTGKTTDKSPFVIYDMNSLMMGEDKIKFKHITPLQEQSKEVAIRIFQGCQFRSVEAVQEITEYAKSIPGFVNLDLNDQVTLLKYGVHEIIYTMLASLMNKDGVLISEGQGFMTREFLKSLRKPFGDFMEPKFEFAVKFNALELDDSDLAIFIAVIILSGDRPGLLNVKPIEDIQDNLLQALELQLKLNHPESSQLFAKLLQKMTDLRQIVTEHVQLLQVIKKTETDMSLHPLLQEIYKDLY
Chain of human RAR-related Orphan Receptor beta (RORb), RORB (gene 6096) (Q92753 whole entry, looked up, the tested form may be a part): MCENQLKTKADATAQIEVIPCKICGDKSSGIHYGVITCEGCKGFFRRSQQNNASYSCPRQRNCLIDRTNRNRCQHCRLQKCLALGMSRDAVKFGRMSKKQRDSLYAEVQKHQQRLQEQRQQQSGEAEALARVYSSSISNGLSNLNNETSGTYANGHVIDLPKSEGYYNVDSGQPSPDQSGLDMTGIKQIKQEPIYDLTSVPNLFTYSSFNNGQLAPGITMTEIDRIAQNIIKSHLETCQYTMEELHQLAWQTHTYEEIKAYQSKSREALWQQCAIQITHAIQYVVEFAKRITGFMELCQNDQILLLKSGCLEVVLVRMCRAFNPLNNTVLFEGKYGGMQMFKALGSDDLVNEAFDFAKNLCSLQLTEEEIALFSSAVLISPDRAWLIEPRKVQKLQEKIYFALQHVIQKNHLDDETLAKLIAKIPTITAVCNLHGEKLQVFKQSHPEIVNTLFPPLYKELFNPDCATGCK
Chain of Myc proto-oncogene protein (Homo sapiens) (P01106 whole entry, looked up, the tested form may be a part): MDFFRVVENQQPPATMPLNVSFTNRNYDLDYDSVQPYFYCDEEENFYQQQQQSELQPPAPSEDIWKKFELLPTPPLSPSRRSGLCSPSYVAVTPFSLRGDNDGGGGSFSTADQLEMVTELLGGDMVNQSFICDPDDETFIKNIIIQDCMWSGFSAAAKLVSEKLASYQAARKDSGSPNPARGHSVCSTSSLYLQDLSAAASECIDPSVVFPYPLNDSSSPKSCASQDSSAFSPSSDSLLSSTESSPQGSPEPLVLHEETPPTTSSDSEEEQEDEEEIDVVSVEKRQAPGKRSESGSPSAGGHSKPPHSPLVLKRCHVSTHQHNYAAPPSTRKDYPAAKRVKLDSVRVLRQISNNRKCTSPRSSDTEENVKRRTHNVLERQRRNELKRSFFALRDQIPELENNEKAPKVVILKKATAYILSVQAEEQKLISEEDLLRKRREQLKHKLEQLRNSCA
Chain of human Retinoic Acid Receptor gamma (RARg), RARG (gene 5916) (P13631 whole entry, looked up, the tested form may be a part): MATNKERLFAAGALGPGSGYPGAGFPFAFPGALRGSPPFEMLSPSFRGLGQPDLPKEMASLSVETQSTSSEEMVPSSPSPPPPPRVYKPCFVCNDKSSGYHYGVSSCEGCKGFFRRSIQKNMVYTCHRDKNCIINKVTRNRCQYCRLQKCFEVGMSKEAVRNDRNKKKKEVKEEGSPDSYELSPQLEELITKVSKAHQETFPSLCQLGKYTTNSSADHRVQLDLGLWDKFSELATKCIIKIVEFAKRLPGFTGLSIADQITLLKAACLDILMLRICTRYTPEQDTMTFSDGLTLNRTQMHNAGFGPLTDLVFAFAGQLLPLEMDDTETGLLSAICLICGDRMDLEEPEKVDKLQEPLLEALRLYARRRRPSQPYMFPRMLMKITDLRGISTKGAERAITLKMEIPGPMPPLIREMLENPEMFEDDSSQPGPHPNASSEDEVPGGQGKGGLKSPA
Chain of human Peroxisome Proliferator-activated Receptor delta (PPARd), PPARD (gene 5467) (Q03181 whole entry, looked up, the tested form may be a part): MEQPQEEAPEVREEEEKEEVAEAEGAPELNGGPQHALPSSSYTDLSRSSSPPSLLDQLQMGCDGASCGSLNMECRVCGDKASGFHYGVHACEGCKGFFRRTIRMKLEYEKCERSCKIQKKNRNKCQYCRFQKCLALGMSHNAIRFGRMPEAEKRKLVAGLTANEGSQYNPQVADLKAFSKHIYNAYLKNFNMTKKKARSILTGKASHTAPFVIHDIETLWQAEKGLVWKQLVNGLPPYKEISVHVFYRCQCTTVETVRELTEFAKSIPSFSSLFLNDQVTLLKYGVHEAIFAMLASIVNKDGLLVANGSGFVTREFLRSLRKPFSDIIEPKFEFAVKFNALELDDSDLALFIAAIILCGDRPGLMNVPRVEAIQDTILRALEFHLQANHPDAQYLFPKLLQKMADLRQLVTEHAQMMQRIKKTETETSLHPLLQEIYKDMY
Chain of human Retinoic Acid Receptor beta (RARb), RARB (gene 5915) (P10826 whole entry, looked up, the tested form may be a part): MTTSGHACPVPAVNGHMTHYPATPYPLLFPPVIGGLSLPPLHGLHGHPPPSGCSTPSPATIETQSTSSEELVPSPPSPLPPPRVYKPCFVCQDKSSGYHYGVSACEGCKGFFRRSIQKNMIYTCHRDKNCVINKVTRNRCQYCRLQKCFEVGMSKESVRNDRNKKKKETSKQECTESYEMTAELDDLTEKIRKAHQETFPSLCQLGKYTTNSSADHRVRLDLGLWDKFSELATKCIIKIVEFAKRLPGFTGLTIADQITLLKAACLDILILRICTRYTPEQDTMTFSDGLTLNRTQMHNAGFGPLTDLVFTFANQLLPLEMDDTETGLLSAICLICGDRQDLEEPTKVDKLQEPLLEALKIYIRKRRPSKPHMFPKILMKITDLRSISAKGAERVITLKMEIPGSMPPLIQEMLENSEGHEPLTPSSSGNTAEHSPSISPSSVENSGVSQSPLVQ
Chain of Nuclear receptor subfamily 1 group I member 2 (Homo sapiens) (O75469 whole entry, looked up, the tested form may be a part): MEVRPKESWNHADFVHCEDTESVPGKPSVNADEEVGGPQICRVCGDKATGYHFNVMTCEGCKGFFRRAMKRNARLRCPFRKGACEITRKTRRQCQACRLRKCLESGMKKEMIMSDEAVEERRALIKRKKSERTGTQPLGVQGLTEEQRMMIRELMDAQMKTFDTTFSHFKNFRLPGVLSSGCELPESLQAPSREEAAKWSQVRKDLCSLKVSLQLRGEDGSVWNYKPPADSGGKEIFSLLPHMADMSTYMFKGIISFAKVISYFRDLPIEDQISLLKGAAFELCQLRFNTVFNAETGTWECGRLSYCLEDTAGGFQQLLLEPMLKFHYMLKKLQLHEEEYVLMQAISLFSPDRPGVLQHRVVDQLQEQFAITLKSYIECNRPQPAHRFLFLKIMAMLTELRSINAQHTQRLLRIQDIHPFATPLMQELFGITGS
Chain of Retinoic acid receptor alpha (Homo sapiens) (P10276 whole entry, looked up, the tested form may be a part): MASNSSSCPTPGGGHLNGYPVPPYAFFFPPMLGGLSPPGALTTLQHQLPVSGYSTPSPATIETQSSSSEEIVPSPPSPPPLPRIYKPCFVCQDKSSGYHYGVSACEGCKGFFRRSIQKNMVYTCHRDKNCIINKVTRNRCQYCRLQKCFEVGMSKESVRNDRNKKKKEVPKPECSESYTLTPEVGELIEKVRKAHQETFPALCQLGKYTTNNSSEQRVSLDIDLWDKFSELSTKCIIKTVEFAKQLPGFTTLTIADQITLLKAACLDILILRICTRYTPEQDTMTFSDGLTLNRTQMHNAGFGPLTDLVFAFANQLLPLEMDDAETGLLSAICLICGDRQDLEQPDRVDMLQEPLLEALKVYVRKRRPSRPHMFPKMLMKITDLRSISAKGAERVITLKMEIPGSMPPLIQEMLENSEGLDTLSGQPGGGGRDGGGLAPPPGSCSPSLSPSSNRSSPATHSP

Oc1c(I)cc(I)cc1I
active: [7] 15.5 µM | [8] 20 µM | [9] 16.6 µM | [12] 9.7 µM | [13] 6.69 µM
inactive: [1] | [2] | [3] | [4] | [5] | [6] | [10] | [11]

N#Cc1ccccn1
inactive: [1] | [2] | [3] | [4] | [14] | [15]

O=C(c1ccccc1)C(Cl)Cl
inactive: [2] | [4] | [5] | [9] | [12] | [13] | [16] | [15]
active: [1] 25.1 µM | [3] 25.9 µM

C[C@]12CC[C@H](O)CC1=CC[C@@H]1[C@@H]2CC[C@]2(C)C(=O)CC[C@@H]12
inactive: [1] | [2] | [3] | [4] | [14] | [9] | [17] | [18] | [12] | [16]
active: [13] 27.5 µM

CC(C#N)CCC#N (centres undefined)
inactive: [1] | [2] | [3] | [4] | [14] | [10] | [17] | [12] | [13] | [16]

O=C(Nc1ccc2[nH]ccc2c1)c1cc2cc(F)ccc2n1Cc1cccc(F)c1
inactive: [1] | [5] | [10] | [12] | [13]
active: [2] 16.6 µM | [3] 7.2 µM | [4] 8.08 µM | [6] 8.59 µM | [7] 11.7 µM | [8] 11.1 µM | [11] 13.7 µM | [19] 3.44 µM

COS(=O)(=O)c1ccc(C)cc1
inactive: [1] | [2] | [3] | [4] | [5] | [9] | [10] | [12] | [13] | [15]

C=CC#N
inactive: [1] | [2] | [3] | [5] | [9] | [12]
active: [4] 119 µM

CC(C)(OO)c1ccccc1
not listed: [13] | [14] | [16] | [17] | [18]
inactive: all other assays above

O=C(CCl)CCl
inactive: [1] | [2] | [9] | [12] | [13] | [15]
active: [3] 33.4 µM | [4] 8.44 µM | [5] 58.6 µM

BrCCBr
not listed: [14] | [15] | [19]
inactive: all other assays above

— PubChem BioAssay (EPA / NIEHS)
